Hit rate of the full screen: of about 330,000 compounds, about 4,600 (1.4%) were called active.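 How the source made its calls: active means inhibition of 40% or more at the single tested concentration; inactive means the rest.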 The entries come from a sample that favours actives as a whole.

This assay in a line: growth inhibitors of isogenic TIM10 control yeast, primary screen, counter-screen for tim10-1 yeast inhibitor project, luminescence, uHTS (AID 463195).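 Further: wild-type TIM10 isogenic control strain grown at permissive 25 °C; 0% = DMSO yeast wells and 100% = minimal medium wells without yeast.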 As to conditions: S. cerevisiae TIM10 strain growth, BacTiter-Glo luminescence, 24 h; at 10 µM; hits give high values. In general terms: A counterscreen serves to expose hits that act by an unwanted route or on another target.
For `O=C(COc1ccccc1)Nc1nonc1NC(=O)COc1ccccc1`, the inhibition was 7.03% (inactive). For the compound `FC(F)(F)C1CCCN(c2nsc3ccccc23)C1` (centres undefined), the inhibition is 2.15% (inactive). For `CSc1ccc(S(=O)(=O)NC2CCCCC2)cc1`, the inhibition was 5.32% (inactive). The value for `CC(=O)NCc1ccc(S(=O)(=O)NC2CCN(Cc3ccccc3)CC2)cc1` was 0.58% (inactive); that for `CC(C)NC(=O)c1ccc(Cl)cc1Cl` was -6.27% (inactive). In the case of `Cc1ccc(C(C)C)cc1OCC(=O)Nc1ccccc1N1CCCC1`, the inhibition was -2.85% (inactive). For the compound `O=C(O)CC1(CC(=O)Nc2cccc(C(F)(F)F)c2)CCCC1`, the inhibition was -9.42% (inactive). For the compound `O=C(NCCc1c[nH]c2ccccc12)c1cccc(Br)c1`, the inhibition is 4.34% (inactive).

Take `COc1ccc(N2C(=O)NC(NS(=O)(=O)c3ccc(Cl)cc3)(C(F)(F)F)C2=O)cc1` (centres undefined): the inhibition is 5.54% (inactive). `O=S(=O)(NC(=S)Nc1ccccc1)c1ccc(F)cc1`: the inhibition is -5.64% (inactive). Take `COC(=O)CNC(=O)C(CCSC)NC(C)=O` (centres undefined): the inhibition is -26.2% (inactive). As to `O=C(O)C1C2CC2CN1C(=O)c1ccc(Cl)cc1Cl` (centres undefined), the inhibition is -17.4% (inactive). With `Nn1cnnc1N/N=C/c1cc([N+](=O)[O-])c(Cl)cc1Cl`, the inhibition was -10.5% (inactive).

For `CCCCNC(=S)N/N=C1\CCCCc2ccccc21`, the inhibition is 48.2% (active). Regarding `Cc1nn(Cc2ccc(Cl)c(Cl)c2)c(C)c1NC(=O)c1cc(C2CC2)on1`, the inhibition was 43% (active). Regarding `COc1ccc(N2CCC(CNC(=S)Nc3c(C)cccc3C)C2)cc1` (centres undefined), the inhibition was 16.7% (inactive). On to `COc1ccc(O)c(C(=O)c2cnc3c(c2)c(-c2ccc(F)cc2)c(C#N)c(=O)n3C)c1`, for which the inhibition is 40.2% (active).

In the case of `COc1ccc(Oc2coc3cc(OC(=O)c4cncc(Br)c4)ccc3c2=O)cc1`, the inhibition is 22.3% (inactive). `COc1ccc(OCC(=O)OCCN(C)C)cc1`: the inhibition is 6.08% (inactive). On to `N/C(=N\OC(=O)CCc1ccccc1)c1ccc(Cl)cc1`, for which the inhibition is 57.5% (active). Consider `O=C(CN1CCC(O)(c2ccccc2)CC1)Nc1ccc2c(c1)OCCO2`, for which the inhibition is -4.11% (inactive). For the compound `CC(=O)N(Cc1cccs1)C1CCOC(C)(C)C1` (centres undefined), the inhibition is -0.323% (inactive).

Turning to `Cc1cc(SCc2c(F)cccc2Cl)nc(=O)[nH]1`, the inhibition was 9.07% (inactive).

Consider `O=C(CSc1ccc(-c2ccc(Br)cc2)nn1)NCC1CCCO1` (centres undefined), for which the inhibition was 15.2% (inactive). `CCCc1nc2c(c(=O)c3ccccc3n2C)c(=O)n1C1CCCCCC1`: the inhibition was 49.4% (active). For the compound `COCCN1C(=O)c2oc3c(C)cc(C)cc3c(=O)c2C1c1cccc(O)c1` (centres undefined), the inhibition was -2.19% (inactive).

Take `COc1ccccc1/C=C/CN1CCC(CO)(Cc2ccccc2)CC1`: the inhibition was -1.7% (inactive). In the case of `CC(C)NC(=O)N1CCN(c2ccncc2S(=O)(=O)N2CCCCC2)CC1`, the inhibition was -2.83% (inactive). As to `CS(=O)(=O)c1sc2nc(-c3ccccc3)cc(-c3ccccc3)c2c1N`, the inhibition is 46.7% (active). `COc1cccc(NC(=O)CSc2nccn(-c3ccc4c(c3)OCCO4)c2=O)c1`: the inhibition was 44.8% (active). Consider `CC(c1ccccc1)n1c(NCCCn2ccnc2)nc2c1c(=O)[nH]c(=O)n2C` (centres undefined), for which the inhibition is 1.78% (inactive). As for `COc1ccc2c(c1)cc1n2CCN=C1NN`, the figure is 76.6% (active).

For the compound `COCCCNC(=O)C1CC(=O)N(CCc2ccc(F)cc2)C1` (centres undefined), the inhibition was -8.81% (inactive).

On to `Cn1cnc([N+](=O)[O-])c1Sc1ccccc1`, for which the inhibition is 21.8% (inactive). The value for `CCOCCCn1c(SCC(=O)Nc2cc(OC)ccc2OC)nc2ccccc2c1=O` was 11.4% (inactive). Turning to `C/C(=N\NC(=O)C(N)=O)c1ccc2c(c1)OCCO2`, the inhibition was 9.07% (inactive).

As for `COc1cc(C=NNC(=O)c2cccnc2)ccc1OC(=O)c1ccccc1F`, the inhibition is 7.06% (inactive). Regarding `COC(C[C@@H]1O[C@@H]1C(=O)[C@@H](C)OCc1ccccc1)OC`, the inhibition is 3.69% (inactive).

Regarding `COc1ccc(CCNC(=O)COC(=O)Cc2cccc(F)c2)cc1`, the inhibition is 7.57% (inactive).

Regarding `Cc1noc(C)c1S(=O)(=O)Nc1cc(C(F)(F)F)ccc1N1CCOCC1`, the inhibition was 14.8% (inactive).

`CCOC(=O)CNC(=O)CSc1nc2cccnc2n1CC`: the inhibition was 7.72% (inactive). Take `O=C1OC[C@@H]2CCCN2C(=O)[C@H](CC(=O)N(CCO)Cc2ccccc2)C/C=C\CC[C@@H]1Cc1ccc(F)cc1`: the inhibition is 1.13% (inactive). `Cc1ccc(NC(=O)Nc2nnc(-c3ccncc3)s2)cc1`: the inhibition is 5.77% (inactive). On to `CCN(CC)S(=O)(=O)c1ccc(N2CCCC2)c(NC(=O)c2ccc([N+](=O)[O-])o2)c1`, for which the inhibition was 28.1% (inactive). As for `COc1ccc(CN2CCC(n3nccc3NC(=O)CCCc3ccccc3)CC2)cc1C`, the figure is 4.88% (inactive); as for `CC(C)[C@@H](C(=O)O)N(Cc1cccc(CN([C@H](C(=O)O)C(C)C)S(C)(=O)=O)c1)S(C)(=O)=O`, 10.1% (inactive). As to `COC(=O)c1ccc(S(=O)(=O)N2CCc3ccccc3C2)cc1`, the inhibition was -8.05% (inactive). Turning to `O=C(O)CCCC(=O)N1N=C(c2ccco2)CC1c1ccco1` (centres undefined), the inhibition is -11.4% (inactive).

As to `CC(C)(C)C(=O)/C(C#N)=C/c1ccc(O)cc1`, the inhibition is -0.948% (inactive). For the compound `CC(=NCc1ccc2c(c1)OCO2)C1=C(O)c2ccccc2C1=O`, the inhibition was 70.5% (active). As to `COc1ccc(NC(=O)C2COc3ccccc3O2)cc1` (centres undefined), the inhibition is -1.21% (inactive). `Cc1cc(C(=O)NNC(=O)CCC2CCCCC2)c(C)o1`: the inhibition is -5.54% (inactive).

Consider `O=[N+]([O-])c1ccc(C=Nc2ccc(Cl)cc2Cl)s1`, for which the inhibition was 71.2% (active). On to `Cn1c2c(c(=O)n(C)c1=O)C(c1cccc([N+](=O)[O-])c1)Nc1ccccc1O2` (centres undefined), for which the inhibition is -3.02% (inactive). With `C=CC1C(OC2OC(CO)C(O)C(O)C2O)OC=C(C(=O)OC)C1CC1CC(=O)CC(CC(=O)CCc2ccc(O)cc2)O1` (centres undefined), the inhibition is -2.71% (inactive). For `Cc1cc(C)nc(NS(=O)(=O)c2ccc(N/C=C\C(=O)c3cccs3)cc2)n1`, the inhibition was -1.27% (inactive). Take `Cc1ccc(C)c(NC2=NCC(=O)N2c2ccc3c(c2)OCCO3)c1`: the inhibition was 2.39% (inactive). As to `Cc1ccc(NS(=O)(=O)c2ccc3c(c2)n(C)c(=O)c(=O)n3C)c(C)c1`, the inhibition was -2% (inactive). `CCOc1ccc(-n2c(SCC(=O)Nc3cc(C(=O)O)ccc3Cl)nc3ccccc3c2=O)cc1`: the inhibition is 22.7% (inactive). Take `N#Cc1ccccc1NC(=O)COc1c(Br)cc(Br)c2cccnc12`: the inhibition is 13.8% (inactive).

As for `COc1ccc(S(=O)(=O)N(C)C[C@H]2Oc3c(NC(=O)Nc4ccc5c(c4)OCO5)cccc3C(=O)N([C@H](C)CO)C[C@@H]2C)cc1`, the inhibition was 1.19% (inactive). As for `CC(=O)N1C(C)c2ccccc2C(C)(C)CC12CCCCC2` (centres undefined), the inhibition was 41.9% (active). For `CC(=O)Nc1ccccc1OC(=O)N1CCOCC1`, the inhibition is -16.6% (inactive). The value for `CCCc1[nH]nc2c1C(c1ccc(OC(=O)c3ccco3)cc1)C(C#N)=C(N)O2` (centres undefined) was 3.44% (inactive); that for `CCOC(=O)C1CCCN(C(=O)c2ccc(CS(=O)(=O)c3ccc(Br)cc3)o2)C1` (centres undefined) was 4.19% (inactive); that for `CCOc1ccc2nc(N(CCCN(C)C)C(=O)c3ccc(C(=O)c4ccccc4)cc3)sc2c1` was 11.2% (inactive). For the compound `Cc1cccc(-n2c(SCC(N)=O)nc3c(c2=O)C2(CCCCC2)Cc2ccccc2-3)c1`, the inhibition is 12.4% (inactive). For `O=C(CC(O)(C(F)(F)F)C(F)(F)F)Nc1ccc(Cl)c(Cl)c1`, the inhibition is 88.8% (active).

For `Nc1ccc(-c2nnc(-c3ccccc3)o2)cc1`, the inhibition was 8.79% (inactive). As for `CC1CCCC(C)N1C(=O)CN1CCN(c2nc(-c3ccc(F)cc3)cs2)CC1` (centres undefined), the inhibition was 44.9% (active).

For the compound `Cc1[nH]c2ccccc2c1/C=C(/C#N)C(=O)NC(C)C`, the inhibition is 17.7% (inactive).

In the case of `COc1ccc(-c2cc(C)nc3nc(N)nn23)cc1`, the inhibition is 9.96% (inactive). As for `O=C(Nc1ccccc1)c1ccc(NC(=O)c2cccs2)cc1`, the figure is -10.3% (inactive); as for `COc1ccc(CN2CCCC(C(=O)N3CCCCC3)C2)cc1` (centres undefined), -13% (inactive). In the case of `O=C(O)c1cccc(NC(=S)N/N=C/c2c[nH]c3ccccc23)c1`, the inhibition was 11.4% (inactive). As to `COc1cc(C(=O)NN(CCC#N)C2=NS(=O)(=O)c3ccccc32)cc(OC)c1OC`, the inhibition was 8.55% (inactive). Consider `CCOC(=O)C1=C(C)N=c2s/c(=C\C(=O)OC)c(=O)n2C1c1ccc(OC)cc1` (centres undefined), for which the inhibition is 61.5% (active). For the compound `CC(C)CC(=O)NC(=S)Nc1cc(C(=O)O)ccc1Cl`, the inhibition was -4.57% (inactive). Consider `Cc1nc(-c2ccccc2)sc1C(=O)/C=C/N(C)C`, for which the inhibition is 7.98% (inactive). Consider `Cc1cccc(N(C(=O)c2ccc(CN3CCOCC3)o2)C(C(=O)NC2CCCCC2)c2ccc(F)cc2)c1` (centres undefined), for which the inhibition is -2.65% (inactive).

For `Cc1cc(C)cc(NC(=S)NCCc2c[nH]c3ccccc23)c1`, the inhibition was 40.6% (active). As to `CCn1c(CNS(=O)(=O)c2ccc(Cl)cc2)n[nH]c1=S`, the inhibition is -9.99% (inactive).

For `CCC(CC)C(=O)Nc1c2c(nn1-c1ccc(C)cc1)CS(=O)(=O)C2`, the inhibition was 4.97% (inactive). As to `CCCN(CCC)C(=S)Nc1cc(C(=O)OC)ccc1C(=O)OC`, the inhibition was -3.94% (inactive). The value for `Cc1cc(N2CCCC2)ccc1NC(=O)COc1ccc(Cl)cc1` was 4.1% (inactive). As for `COc1cc(NC(=O)c2ccc3c(c2)OCO3)ccc1NC(=O)c1cccs1`, the figure is 11% (inactive). For `NC(=O)c1ccsc1NC(=O)c1ccco1`, the inhibition is 8.27% (inactive). As to `COc1ccc([N+](=O)[O-])cc1-c1nc2ccccc2nc1-c1ccccc1`, the inhibition is 12.2% (inactive). The value for `O=C(Cn1c(N2CCN(C/C=C/c3ccccc3)CC2)nc2ccccc21)c1ccccc1` was 30.9% (inactive). As for `Fc1cccc(Cl)c1CSc1ccc(-c2ccco2)nn1`, the figure is 46.6% (active).

As for `C=CCN(C(=O)Cn1ncc2c1-c1cc(C)ccc1OC2)c1ccccc1`, the inhibition was 16.6% (inactive). `Cc1cc2cc(CNC(=O)c3ccc(S(=O)(=O)N4CCOCC4)cc3)ccc2[nH]1`: the inhibition was 7.18% (inactive). On to `COc1ccc(C(=O)Nc2ccccc2C(=O)N/N=C/c2ccc(O)c(OC)c2)cc1`, for which the inhibition was 93.2% (active). As for `COc1cccc(N2CC(NS(=O)(=O)c3ccc(Cl)cc3)CC2=O)c1` (centres undefined), the figure is -3.31% (inactive).

In general, inhibition refers to the relative decrease from the control value, in per cent.
